target: thrombin (human, UniProt P00734); experiment: primary screen, binary call; higher = more effect of the substance; design: screenings were carried out in duplicate in one independent experiment; details: 200 µM
Experimental: Protease inhibitory assays were performed in transparent microtiter plates in a final volume of 200 µL with the use of chromogenic substrates. The reaction rates in the absence and in the presence of the inhibitor were measured; screenings were carried out in duplicate in one independent experiment and Ki values were determined in triplicate in two independent experiments.

Thrombin, inactive:
NCC1(c2ccccc2)CCOCC1 0
Oc1cnc(-c2ccccc2)nc1 0
Cc1ccc(-c2ccc(O)cc2)cc1 0
O=C1NC2(CCCC2)Nc2ccccc21 0
FC1(F)CNCC(F)(F)O1 0
O=C1CCN(c2ccccn2)CC1 0
O=C(CN1CCCC1)c1ccccc1Cl 0
Oc1nnc(-c2ccccc2)o1 0
Cc1cc(N)no1 0
c1ccc2sc(N3CCNCC3)nc2c1 0
COc1ccccc1N1CCNCC1 0

Source: article PMC8159961, “Exploring protein hotspots by optimized fragment pharmacophores” (Nature Communications, 2021)
